According to publication PMC7862700, “An all-to-all approach to the identification of sequence-specific readers for epigenetic DNA modifications on cytosine”:

Tests used:
Assay in all cases: DAPPL (digital affinity profiling via proximity ligation, sequencing); 10 mM Tris-HCl pH 7.5, 50 mM NaCl, 1 mM DTT, 4% glycerol, room temperature, 30 min; GST-TFs on glutathione beads, 16-mer random dsDNA library, 0.1% formaldehyde crosslink after washing; high values mean tight binding
Conditions in all cases: protein: recombinant; tags: N-terminal GST; dsDNA, one strand shown
ERF = target: T1, ERF (Homo sapiens, UniProt P50548 1-548)
T1 sequence: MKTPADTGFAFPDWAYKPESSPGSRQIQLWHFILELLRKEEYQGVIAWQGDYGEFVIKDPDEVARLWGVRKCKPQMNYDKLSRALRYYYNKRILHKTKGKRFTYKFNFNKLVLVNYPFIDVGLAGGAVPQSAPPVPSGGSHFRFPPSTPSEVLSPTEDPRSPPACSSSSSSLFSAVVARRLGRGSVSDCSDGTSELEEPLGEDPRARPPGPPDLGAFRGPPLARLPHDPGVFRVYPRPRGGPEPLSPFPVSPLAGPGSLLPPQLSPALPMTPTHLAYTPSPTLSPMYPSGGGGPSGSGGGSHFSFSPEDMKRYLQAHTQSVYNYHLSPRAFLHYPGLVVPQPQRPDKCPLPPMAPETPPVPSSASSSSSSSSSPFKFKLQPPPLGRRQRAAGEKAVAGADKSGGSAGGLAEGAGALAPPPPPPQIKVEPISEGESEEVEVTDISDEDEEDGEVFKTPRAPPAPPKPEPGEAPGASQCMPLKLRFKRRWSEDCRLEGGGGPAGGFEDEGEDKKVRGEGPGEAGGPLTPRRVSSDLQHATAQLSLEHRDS
Outline: (§1)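 Human transcription factors were made in yeast as GST fusions, captured on glutathione beads and barcoded with DNA. With a tag-only sample included, the pool was incubated with 200 nmole of a random double-stranded 16-mer DNA library in Tris/NaCl/DTT/glycerol buffer at room temperature for 30 min, then crosslinked with 0.1% formaldehyde after washing, ligated by proximity, amplified and sequenced. For binding signal, each hexamer's read frequency for a factor is divided by its frequency for the tag-only sample.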

ETV3L = target: T2, ETV3L (Homo sapiens, UniProt Q6ZN32 1-361)
T2 sequence: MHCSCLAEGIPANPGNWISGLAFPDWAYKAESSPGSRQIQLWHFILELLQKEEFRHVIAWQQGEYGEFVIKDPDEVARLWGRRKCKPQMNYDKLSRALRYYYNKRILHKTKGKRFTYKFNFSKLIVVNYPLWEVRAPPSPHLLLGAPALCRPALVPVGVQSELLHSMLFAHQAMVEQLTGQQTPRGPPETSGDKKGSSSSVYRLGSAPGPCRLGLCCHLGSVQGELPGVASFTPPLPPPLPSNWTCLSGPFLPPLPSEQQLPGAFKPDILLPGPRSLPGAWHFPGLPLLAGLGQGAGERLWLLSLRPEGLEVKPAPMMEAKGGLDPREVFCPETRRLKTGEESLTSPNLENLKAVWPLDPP
Outline: as §1

ETS2 = target: T3, ETS2 (Homo sapiens, UniProt P15036 1-469)
T3 sequence: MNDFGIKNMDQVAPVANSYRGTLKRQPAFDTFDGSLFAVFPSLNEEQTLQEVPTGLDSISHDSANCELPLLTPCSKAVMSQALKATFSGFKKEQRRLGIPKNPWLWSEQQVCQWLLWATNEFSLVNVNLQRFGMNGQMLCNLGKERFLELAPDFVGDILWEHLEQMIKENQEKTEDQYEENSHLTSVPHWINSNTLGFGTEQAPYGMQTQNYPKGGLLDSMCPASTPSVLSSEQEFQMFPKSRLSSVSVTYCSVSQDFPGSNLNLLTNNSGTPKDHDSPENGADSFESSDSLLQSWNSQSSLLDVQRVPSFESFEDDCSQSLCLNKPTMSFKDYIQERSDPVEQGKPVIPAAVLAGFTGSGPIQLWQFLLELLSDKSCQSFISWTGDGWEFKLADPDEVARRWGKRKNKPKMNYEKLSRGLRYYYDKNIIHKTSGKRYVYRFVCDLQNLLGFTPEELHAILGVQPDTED
Outline: as §1

SPDEF = target: T4, SPDEF (Homo sapiens, UniProt O95238 1-335)
T4 sequence: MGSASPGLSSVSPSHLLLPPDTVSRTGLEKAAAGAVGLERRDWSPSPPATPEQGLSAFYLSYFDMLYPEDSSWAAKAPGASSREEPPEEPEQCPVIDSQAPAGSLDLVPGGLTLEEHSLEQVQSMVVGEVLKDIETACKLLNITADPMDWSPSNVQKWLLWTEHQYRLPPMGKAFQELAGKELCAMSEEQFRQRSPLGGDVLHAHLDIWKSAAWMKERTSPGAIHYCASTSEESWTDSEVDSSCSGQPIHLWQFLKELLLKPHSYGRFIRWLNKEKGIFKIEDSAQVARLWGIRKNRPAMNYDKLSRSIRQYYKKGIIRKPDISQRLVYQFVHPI
Outline: as §1

ETV7 = target: T5, ETV7 (Homo sapiens, UniProt Q9Y603 1-341)
T5 sequence: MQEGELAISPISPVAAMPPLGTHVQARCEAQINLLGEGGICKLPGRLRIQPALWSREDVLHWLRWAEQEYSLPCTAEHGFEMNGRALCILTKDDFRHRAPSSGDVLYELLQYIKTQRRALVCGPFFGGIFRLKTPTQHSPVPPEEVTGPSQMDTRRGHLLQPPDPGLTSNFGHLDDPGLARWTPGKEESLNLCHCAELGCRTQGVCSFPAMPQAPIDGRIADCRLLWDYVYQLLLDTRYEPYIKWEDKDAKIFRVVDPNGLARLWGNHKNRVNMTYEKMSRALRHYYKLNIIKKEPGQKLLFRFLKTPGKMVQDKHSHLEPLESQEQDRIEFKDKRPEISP
Outline: as §1

ELF5 = target: T6, ELF5 (Homo sapiens, UniProt Q9UKW6-2 1-255)
T6 sequence: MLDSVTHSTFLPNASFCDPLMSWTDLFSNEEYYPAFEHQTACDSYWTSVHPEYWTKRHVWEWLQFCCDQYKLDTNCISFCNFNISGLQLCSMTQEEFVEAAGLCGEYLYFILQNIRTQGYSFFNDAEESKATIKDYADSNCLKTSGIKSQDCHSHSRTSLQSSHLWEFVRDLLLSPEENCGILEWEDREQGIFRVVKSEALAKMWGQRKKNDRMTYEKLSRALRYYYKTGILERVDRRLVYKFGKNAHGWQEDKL
Outline: as §1

ETV3 = target: T7, ETV3 (Homo sapiens, UniProt P41162-2 1-143)
T7 sequence: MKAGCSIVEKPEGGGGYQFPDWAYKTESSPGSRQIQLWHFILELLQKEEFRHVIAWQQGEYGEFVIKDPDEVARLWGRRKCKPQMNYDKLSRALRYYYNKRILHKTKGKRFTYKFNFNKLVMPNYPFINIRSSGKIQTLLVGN
Outline: as §1

ETV6 = ETV6 (Homo sapiens, UniProt P41212 1-452)
Outline: as §1

Sequence of ETV6 (P41212 whole entry): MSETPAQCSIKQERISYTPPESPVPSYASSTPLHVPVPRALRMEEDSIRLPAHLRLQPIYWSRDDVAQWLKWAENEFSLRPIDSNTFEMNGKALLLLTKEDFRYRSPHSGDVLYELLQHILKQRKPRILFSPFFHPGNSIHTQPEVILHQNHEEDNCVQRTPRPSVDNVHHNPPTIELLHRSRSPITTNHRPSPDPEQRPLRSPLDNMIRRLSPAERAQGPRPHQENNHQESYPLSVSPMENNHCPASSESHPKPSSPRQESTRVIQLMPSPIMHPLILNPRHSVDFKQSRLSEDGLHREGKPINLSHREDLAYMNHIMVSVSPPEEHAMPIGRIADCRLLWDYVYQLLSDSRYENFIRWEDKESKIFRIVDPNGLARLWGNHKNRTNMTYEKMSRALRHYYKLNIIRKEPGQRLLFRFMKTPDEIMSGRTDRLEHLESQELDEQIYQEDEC

| Sequence | binding signal (ERF) | binding signal (ETV3L) | binding signal (ETS2) | binding signal (SPDEF) | binding signal (ETV7) | binding signal (ELF5) | binding signal (ETV3) | binding signal (ETV6) |
| --- | --- | --- | --- | --- | --- | --- | --- | --- |
| TTCCGG | 4.81 fold enrichment (6-mer frequency, TF over GST control) | 5.36 fold enrichment (6-mer frequency, TF over GST control) | 6 fold enrichment (6-mer frequency, TF over GST control) | 6.57 fold enrichment (6-mer frequency, TF over GST control) | 5.39 fold enrichment (6-mer frequency, TF over GST control) | 8.59 fold enrichment (6-mer frequency, TF over GST control) | 6.28 fold enrichment (6-mer frequency, TF over GST control) | 6.93 fold enrichment (6-mer frequency, TF over GST control) |
| AGCTAC | 1.25 fold enrichment (6-mer frequency, TF over GST control) | 1.14 fold enrichment (6-mer frequency, TF over GST control) | 1.09 fold enrichment (6-mer frequency, TF over GST control) | 1.02 fold enrichment (6-mer frequency, TF over GST control) | 1.31 fold enrichment (6-mer frequency, TF over GST control) | 1.18 fold enrichment (6-mer frequency, TF over GST control) | 1.17 fold enrichment (6-mer frequency, TF over GST control) | 1.22 fold enrichment (6-mer frequency, TF over GST control) |
| GATTCA | 1.06 fold enrichment (6-mer frequency, TF over GST control) | 1.19 fold enrichment (6-mer frequency, TF over GST control) | 1.18 fold enrichment (6-mer frequency, TF over GST control) | 1.12 fold enrichment (6-mer frequency, TF over GST control) | 1.09 fold enrichment (6-mer frequency, TF over GST control) | 1.05 fold enrichment (6-mer frequency, TF over GST control) | 1.2 fold enrichment (6-mer frequency, TF over GST control) | 1.13 fold enrichment (6-mer frequency, TF over GST control) |
| CTATAC | 1.21 fold enrichment (6-mer frequency, TF over GST control) | 1.19 fold enrichment (6-mer frequency, TF over GST control) | 1.28 fold enrichment (6-mer frequency, TF over GST control) | 1.39 fold enrichment (6-mer frequency, TF over GST control) | 1.19 fold enrichment (6-mer frequency, TF over GST control) | 1.26 fold enrichment (6-mer frequency, TF over GST control) | 1.24 fold enrichment (6-mer frequency, TF over GST control) | 1.28 fold enrichment (6-mer frequency, TF over GST control) |
| CCCTAC | 1.37 fold enrichment (6-mer frequency, TF over GST control) | 1.53 fold enrichment (6-mer frequency, TF over GST control) | 1.42 fold enrichment (6-mer frequency, TF over GST control) | 1.43 fold enrichment (6-mer frequency, TF over GST control) | 1.37 fold enrichment (6-mer frequency, TF over GST control) | 1.61 fold enrichment (6-mer frequency, TF over GST control) | 1.41 fold enrichment (6-mer frequency, TF over GST control) | 1.6 fold enrichment (6-mer frequency, TF over GST control) |
| CGTTCT | 1.46 fold enrichment (6-mer frequency, TF over GST control) | 1.51 fold enrichment (6-mer frequency, TF over GST control) | 1.37 fold enrichment (6-mer frequency, TF over GST control) | 1.44 fold enrichment (6-mer frequency, TF over GST control) | 1.56 fold enrichment (6-mer frequency, TF over GST control) | 1.44 fold enrichment (6-mer frequency, TF over GST control) | 1.37 fold enrichment (6-mer frequency, TF over GST control) | 1.47 fold enrichment (6-mer frequency, TF over GST control) |
| ACGAAT | 1.17 fold enrichment (6-mer frequency, TF over GST control) | 1.15 fold enrichment (6-mer frequency, TF over GST control) | 1.1 fold enrichment (6-mer frequency, TF over GST control) | 1.13 fold enrichment (6-mer frequency, TF over GST control) | 1.23 fold enrichment (6-mer frequency, TF over GST control) | 1.11 fold enrichment (6-mer frequency, TF over GST control) | 1.11 fold enrichment (6-mer frequency, TF over GST control) | 1.11 fold enrichment (6-mer frequency, TF over GST control) |
| TTTGCG | 1.36 fold enrichment (6-mer frequency, TF over GST control) | 1.16 fold enrichment (6-mer frequency, TF over GST control) | 1.21 fold enrichment (6-mer frequency, TF over GST control) | 1.2 fold enrichment (6-mer frequency, TF over GST control) | 1.11 fold enrichment (6-mer frequency, TF over GST control) | 1.16 fold enrichment (6-mer frequency, TF over GST control) | 1.17 fold enrichment (6-mer frequency, TF over GST control) | 1.29 fold enrichment (6-mer frequency, TF over GST control) |
| GCCTTC | 1.47 fold enrichment (6-mer frequency, TF over GST control) | 1.45 fold enrichment (6-mer frequency, TF over GST control) | 1.44 fold enrichment (6-mer frequency, TF over GST control) | 1.47 fold enrichment (6-mer frequency, TF over GST control) | 1.47 fold enrichment (6-mer frequency, TF over GST control) | 1.67 fold enrichment (6-mer frequency, TF over GST control) | 1.63 fold enrichment (6-mer frequency, TF over GST control) | 1.47 fold enrichment (6-mer frequency, TF over GST control) |
| CTGTTA | 1.28 fold enrichment (6-mer frequency, TF over GST control) | 1.23 fold enrichment (6-mer frequency, TF over GST control) | 1.26 fold enrichment (6-mer frequency, TF over GST control) | 1.32 fold enrichment (6-mer frequency, TF over GST control) | 1.12 fold enrichment (6-mer frequency, TF over GST control) | 1.37 fold enrichment (6-mer frequency, TF over GST control) | 1.31 fold enrichment (6-mer frequency, TF over GST control) | 1.26 fold enrichment (6-mer frequency, TF over GST control) |
| AAGTTC | 1.31 fold enrichment (6-mer frequency, TF over GST control) | 1.5 fold enrichment (6-mer frequency, TF over GST control) | 1.55 fold enrichment (6-mer frequency, TF over GST control) | 1.54 fold enrichment (6-mer frequency, TF over GST control) | 1.4 fold enrichment (6-mer frequency, TF over GST control) | 1.57 fold enrichment (6-mer frequency, TF over GST control) | 1.48 fold enrichment (6-mer frequency, TF over GST control) | 1.52 fold enrichment (6-mer frequency, TF over GST control) |
| AAAACA | 1.26 fold enrichment (6-mer frequency, TF over GST control) | 1.32 fold enrichment (6-mer frequency, TF over GST control) | 1.38 fold enrichment (6-mer frequency, TF over GST control) | 1.29 fold enrichment (6-mer frequency, TF over GST control) | 1.34 fold enrichment (6-mer frequency, TF over GST control) | 1.34 fold enrichment (6-mer frequency, TF over GST control) | 1.31 fold enrichment (6-mer frequency, TF over GST control) | 1.27 fold enrichment (6-mer frequency, TF over GST control) |
